In all, about 16,000 compounds went through this assay and about 5,800 (36%) were called active. About 23% were inconclusive and are not listed. Calls come from the whole dose curve; as a rule, active = well fitted curve in the direction sought with a large enough effect; inconclusive = small, poorly fitted or top-dose-only effect, or effect the other way; inactive = no such curve, though single readings can be large or run the other way. Some of the results follow.
Molecular target: Cytochrome P450 2C19 (Homo sapiens) (UniProt P33261)
Test: Cytochrome panel assay with activity outcomes
Conditions: recombinant CYP, pro-luciferin dealkylation, luminescence, p450-cyp2c19; series mostly up to 57.1 µM
% is set by controls: 0 for no effect and ±100 for the full control effect.

Chain of Cytochrome P450 2C19 (Homo sapiens) (P33261 whole entry, looked up): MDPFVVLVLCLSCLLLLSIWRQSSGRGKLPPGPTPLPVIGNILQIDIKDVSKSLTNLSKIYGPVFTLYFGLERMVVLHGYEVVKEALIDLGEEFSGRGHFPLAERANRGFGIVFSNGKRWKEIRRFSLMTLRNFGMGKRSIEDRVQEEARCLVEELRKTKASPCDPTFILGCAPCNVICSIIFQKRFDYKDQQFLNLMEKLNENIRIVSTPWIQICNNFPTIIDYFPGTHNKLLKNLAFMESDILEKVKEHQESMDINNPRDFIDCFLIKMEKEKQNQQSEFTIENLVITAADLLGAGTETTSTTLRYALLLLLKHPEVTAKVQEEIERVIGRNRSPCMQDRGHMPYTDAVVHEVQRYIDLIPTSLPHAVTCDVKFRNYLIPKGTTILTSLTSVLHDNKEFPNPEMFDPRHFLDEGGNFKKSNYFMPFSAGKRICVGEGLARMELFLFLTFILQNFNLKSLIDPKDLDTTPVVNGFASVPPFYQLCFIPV

SMILES	AC50	activity, negative = inhibition
CC(C)(N)C(=O)N[C@@H]1C(=O)N2[C@@H]1SC(C)(C)[C@H]2C(=O)O		2.03% [at 11.4 µM] (inactive)
COc1ccc(C(=O)CN(C(=O)c2ccc(Cl)cc2)N2C(=O)c3ccccc3C2=O)cc1	4470 nM (active)	
COC(=O)C1=C(CSc2nncn2C)NC(=O)NC1c1ccc(F)cc1 (centres undefined)	inactive	
O=C(c1cnccn1)N1CCC2(CC1)CN(c1cccc(-c3ccccc3)c1)C2	inactive	
COc1cc(OC)c(C2C(C(=O)O)c3ccccc3C(=O)N2C)cc1OC (centres undefined)	inactive	
CO/N=C(\C(=O)N[C@@H]1C(=O)N2C(C(=O)O)=C(COC(C)=O)CS[C@@H]12)c1csc(N)n1		-19% [at 25.6 µM] (inactive)
COc1ccc(CCN(C)CCC(=O)Nc2c(C)cc(C)cc2C)cc1OC	inactive	
Cn1c(=O)n2n(c1=O)[C@H]1[C@H](O)[C@H]3O[C@@H]3/C(=N/OC[C@@H](O)COCc3ccco3)[C@@H]1CC2		-21.1% [at 11.4 µM] (inactive)
CCn1c(CCCc2nc3c([nH]2)c(=O)n(C)c(=O)n3C)nc2c1c(=O)n(C)c(=O)n2C		2.28% [at 11.4 µM] (inactive)
O=C(O)c1cc(-c2ccc(-c3ccc(-c4cc(C(=O)O)c5cc(Cl)ccc5n4)cc3)cc2)nc2ccc(Cl)cc12		-23.2% [at 11.4 µM] (inactive)
CN1CCN(c2ncc3nc(-c4ccccc4)c(=O)n(CCc4ccccc4)c3n2)CC1	inactive	
N#CC1=C(N)OC2=C(CC/C2=C\c2ccccc2)C1c1ccccc1 (centres undefined)	1580 nM (active)	
CC(=O)OCC(=O)[C@@]1(O)CC[C@@H]2[C@H]3CCC4=CC(=O)CC[C@]4(C)[C@]3(F)[C@@H](O)C[C@@]21C	inactive	
Cc1c(NC(=S)/C=C2\N(C)c3ccccc3C2(C)C)c(=O)n(-c2ccccc2)n1C	14100 nM (active)	
O=C1CC[C@H](N2C(=O)c3ccccc3C2=O)C(=O)N1	inactive	
CN(Cc1cccc2ccccc12)Cc1cccc2ccccc12	1580 nM (active)	
CSc1ccc(NC(=O)NCCN2CCc3ccccc3C2)cc1	15800 nM (active)	
O[C@H](C[C@@H]1CCCCN1)c1ccc2c(c1)oc1ccccc12		-14.6% [at 11.4 µM] (inactive)
CN(C/C=C\c1ccccc1)Cc1cccc2ccccc12	501 nM (active)	
COc1ccc(O[C@H]2C=C[C@@H](c3ccccc3)O[C@H]2CO/N=C2/[C@H]3O[C@@H]3[C@@H](O)[C@H]3[C@H]2CCn2c(=O)n(-c4ccccc4)c(=O)n23)cc1	2510 nM (active)	
CSc1ccc(NC(=O)NCCCN2CCN(c3ccccc3F)CC2)cc1	15800 nM (active)	
O=C(c1ccco1)N1CCC[C@@]2(CCN(c3ccncc3)C2)C1	inactive	
N#C/C(=C\N1CCNC1=S)C(=O)c1ccc2ccccc2c1		-10.2% [at 11.4 µM] (inactive)
CC12CCC(C(=O)Nc3cccc4ccccc34)(C1Br)C2(C)C (centres undefined)	8910 nM (active)	
CCC(=O)Nc1nonc1-c1nc2ccccc2n1N(C(=O)CC)C(=O)CC	inactive	

SMILES	AC50	activity, negative = inhibition
CC(=O)OC[C@@H]1O[C@@H](O/N=C2/C[C@@H](O)[C@@H](O)[C@@H]3[C@@H]4C(=O)N(C5CCCCC5)C(=O)[C@H]4CC[C@H]23)[C@H](OC(C)=O)[C@H](OC(C)=O)[C@@H]1OC(C)=O		9.71% [at 11.4 µM] (inactive)
COc1cccc(-c2ccc3ncnc(N(C)C)c3c2)c1	3160 nM (active)	
CCOc1c(Cl)cc(C(=O)Nc2ccccc2-c2ccccc2)cc1Cl	2510 nM (active)	
COC(=O)c1cc(OC)c(OC)cc1NC(=O)CSc1ccccc1	3160 nM (active)	
OCCCN=C1CCCCC1		31.2% [at 11.4 µM] (inactive)
Oc1ccc(Cl)cc1Cc1cc(Cl)cc(Cc2cc(Cl)ccc2O)c1O	1260 nM (active)	
Cc1ccc(S(=O)(=O)N[C@H](C(=O)O)C(C)C)cc1		4% [at 11.4 µM] (inactive)
CC(C)[C@H](CO)Nc1nc(Nc2cc(N)cc(Cl)c2)c2ncn(C(C)C)c2n1	inactive	
CCCNC(=O)OC[C@@H]1O[C@H](CCO/N=C(\C)CCN2CCc3nc(CC)c(CC)cc3C2)C=C[C@@H]1Oc1ccc(OC)cc1		-24.5% [at 11.4 µM] (inactive)
COCCNc1ncnc2ccc(-c3c(C)noc3C)cc12	10000 nM (active)	
CC(C)=NOC[C@@H](O)COCc1ccco1		-10.6% [at 11.4 µM] (inactive)
COc1ccc(NC(=O)CSc2nc3ccccc3c(=O)n2CCC(=O)N2CCCCC2)cc1	794 nM (active)	
O=C(O)CSc1nc2ccccc2[nH]1		5.01% [at 11.4 µM] (inactive)
CC(=O)NCCNc1ncnc2ccc(-c3ccoc3)cc12	inactive	
COCOc1cc(OC)ccc1C(=O)/C=C\c1ccc2c(c1)OCO2	100 nM (active)	
Cc1cc(=O)n2c3ccccc3n(CC(O)CN3CCCCC3)c2c1C#N (centres undefined)	inactive	
C#CCCCO/N=C1/[C@H]2O[C@@H]2[C@@H](O)[C@H]2[C@H]1CCn1c(=O)n(C)c(=O)n12		-3.85% [at 11.4 µM] (inactive)
CCN(CC)CCc1nc(-c2ccccc2)no1	inactive	
CC(=O)NCCn1c(SCC(=O)NCc2ccco2)nc2ccccc2c1=O	1120 nM (active)	
C=CCSc1nnc(NC(=O)COc2ccc3ccccc3c2)s1	2240 nM (active)	
Cc1cc(NC(=O)CSc2nc3ccccc3c(=O)n2CCCC(=O)NCc2ccco2)n[nH]1	2240 nM (active)	
O=C(O)c1ccc(Oc2nc3ccccc3s2)cc1	3980 nM (active)	
O=C(O)c1ccccc1-c1ccccc1C(=O)Nc1ccc2c(c1)Cc1ccccc1-2		37.2% [at 11.4 µM] (inactive)
COc1ccc(CNc2ncncc2-c2ccccc2C)c(OC)c1	1580 nM (active)	
